According to PubChem BioAssay (NCATS):
Values joined by “and” are separate entries in the source; they are usually repeats but may differ in a detail not shown here. Equal entries are not always repeated. Inconclusive results are not listed. More than one record can exist for a structure, and the calls need not agree. Active and inactive are the calls of the source. Unless noted, calls follow the shape of the full dose curve.
Potency is read from the fitted curve at half-maximal effect.

Experiment: Primary qHTS to identify inhibitors of SARS-CoV-2 cell entry (AID 1645846); also: nearly all actives have a fitted effect of over 45% in size
Conditions: SARS-CoV-2 pseudovirus cell entry assay, luminescence; activity change, negative = inhibition: at 57.1 µM (top of the series) unless noted; series mostly up to 57.1 µM
Summary of the method: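 Entry measured by luciferase signal 48 h after adding SARS-CoV-2-S pseudotyped MLV particles to HEK293-ACE2 cells preincubated 1 h with compounds. Normalisation: bald particles and spike particles.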
In the case of COc1cc(OC2CCN(C)CC2)ccc1Nc1ncc2c(n1)n(C1CCCC1)c(=O)n2C, the Potency was 28.2 µM (active). Compound CN(C)CCN(C)C(=O)c1ccc(NC(=O)Nc2ccc(-c3nc(N4CCOCC4)c4ccn(CC(F)(F)F)c4n3)cc2)cc1 has an activity change, negative = inhibition of -96.8%. Compound CC(C)(C)OC(=O)Nc1ccc(-c2cc(C(=O)NCCCCCCC(=O)NO)no2)cc1 has an activity change, negative = inhibition of -8.17%. For O=c1cc(N2CCOCC2)oc2c(-c3cccc4c3sc3ccccc34)cccc12, the Potency was 7.94 µM (active). With COc1cc(C)c(Sc2cnc(NC(=O)c3ccc(CNC(C)C(C)(C)C)cc3)s2)cc1C(=O)N1CCN(C(C)=O)CC1 (stereo not given) the Potency was 12.6 µM (active). With O=C(c1ccc(Nc2nccc(-c3cc4ccccc4s3)n2)cc1)N1CCC(N2CCCC2)CC1 the Potency was 11.2 µM (active). CC[C@@H]1C(=O)N(C)c2cnc(Nc3ccc(C(=O)NC4CCN(C)CC4)cc3OC)nc2N1C1CCCC1 showed an activity change, negative = inhibition of -96.8%. In the case of CC(C)[C@H]1C(=O)N[C@H](CO)Cc2c[nH]c3cccc(c23)N1C, the “outcome” value was “inactive [at 27.1 µM]”. In the case of CN(C)c1ccc(Nc2nc(N)n(C(=O)c3c(F)cccc3F)n2)cc1, the Potency was 12.6 µM (active). With CN(C)CCCN=c1c2ccccc2n(C)c2[nH]c(=O)n(C)c(=O)c12 the Potency was 31.6 µM (active). In the case of CC1=C[C@@H]2[C@@H]([C@@H](O)C[C@@]3(C)[C@H]2C[C@@H](C)[C@]3(O)C(=O)CO)[C@@]2(C)Cc3cnn(-c4ccccc4)c3C=C12, the “outcome” value was “inactive”. With COc1cc2nc(N3CCCN(C)CC3)nc(NC3CCN(Cc4ccccc4)CC3)c2cc1OC the Potency was 3.16 µM (active). For Cc1c(C(=O)Nc2ccc(N3C[C@@H](C)O[C@@H](C)C3)nc2)cccc1-c1ccc(OC(F)(F)F)cc1, the Potency was “inactive and 12.6 µM (active)”. COCCn1c2c([n+](Cc3cnccn3)c1C)C(=O)c1ccccc1C2=O gave an activity change, negative = inhibition of -98.5%. For O=C(Nc1cccc(Cl)c1)Nc1ncc(CCNc2ncnc3ccsc23)s1, the Potency was 3.16 µM (active). In the case of O=c1cc(CN2CCOCC2)occ1OCCCCCSc1ccnc2cc(C(F)(F)F)ccc12, the Potency was 10 µM (active). With C=CC(=O)Nc1cccc(Oc2nc(Nc3ccc(N4CCN(C)CC4)cc3OC)ncc2Cl)c1 the Potency was 31.6 µM (active). COc1cc2c(cc1O)CC[C@@H]1[C@@H]2CC[C@]2(C)[C@@H](O)CC[C@@H]12 showed an activity change, negative = inhibition of -26.7%. With C=CCc1cccc(/C=N/NC(=O)CN2CCN(Cc3ccccc3)CC2)c1O the Potency was 31.6 µM (active). In the case of S=C(NCc1ccc2c(c1)OCO2)N1CCN(c2ncnc3c2oc2ccccc23)CC1, the Potency was 6.31 µM (active). Compound C[C@@H](Oc1cc(-n2cnc3ccc(CN4CCN(C)CC4)cc32)sc1C(N)=O)c1ccccc1C(F)(F)F has an activity change, negative = inhibition of -97%. In the case of Nc1nc(Nc2ccc(S(N)(=O)=O)cc2)nn1C(=O)c1c(F)cccc1F, the Potency was 1 µM (active). COc1cc2c(cc1OC)[C@@H]1C(=O)c3ccc4c(c3O[C@@H]1CO2)C=CC(C)(C)O4 gave an activity change, negative = inhibition of -98.6%. In the case of CC(C)C[C@H](NC(=O)CNC(=O)c1cc(Cl)ccc1Cl)B(O)O, the activity change, negative = inhibition was -97.2% and -98.8%. For O=C1[C@H](Cc2ccc(O)cc2)N2C(=O)CCN(C(=O)NCc3ccccc3)[C@H]2CN1Cc1cccc2ccccc12, the activity change, negative = inhibition was -93.3%. With CCN(CC)CCOc1ccc(Nc2ncc3cc(-c4c(Cl)cccc4Cl)c(=O)n(C)c3n2)cc1 the Potency was 3.16 µM (active). With COc1ncc(-c2ccc3nccc(-c4ccnnc4)c3c2)cc1NS(=O)(=O)c1ccc(F)cc1F the Potency was 2.51 µM (active). In the case of CC(C)(C)COc1ccc(-n2cc(C(=O)O)cn2)cc1C#N, the activity change, negative = inhibition was -72.8%. With CN(NC(=O)CC(=O)NN(C)C(=S)c1ccccc1)C(=S)c1ccccc1 the activity change, negative = inhibition was -97.7%. For COc1ccc2c(c1)CC[C@@H](CN(C)CC(=O)O)[C@H]2c1ccccc1, the “outcome” value was “inactive [at 114 µM]”.

Experiment: Primary qHTS for inhibitors of nuclear receptor binding SET domain protein 2 (NSD2) in an isogenic RCH-ACV NSD2 p.E1099K mutant (9B) (AID 1645876; active = well fitted curve in the direction sought with a large enough effect; an effect the other way counts as inactive or inconclusive; also: nearly all actives have a fitted effect of over 70% in size; as to activity change, negative = viability loss: % is scaled to controls: 0 for no effect and ±100 for the full control effect)
Conditions: RCH-ACV NSD2 E1099K (9B) viability, CellTiter-Glo, 72 h; series mostly up to 44.9 µM; activity change, negative = viability loss: at the top concentration
In the case of Cc1c(C(=O)Nc2cccc(C(F)(F)F)c2)cc(-c2ccccc2)n1CCCN1CCOCC1, the Potency was 20.9 µM (active). For CCN1CCN(C(=O)Cc2ccc(Nc3ncc(F)c(Nc4ccc(C(=O)Nc5ccccc5Cl)cc4)n3)cc2)CC1, the Potency was 2.31 µM (active) and 2.63 µM (active). In the case of CCNC(=O)C[C@@H]1N=C(c2ccc(Cl)cc2)c2cc(OC)ccc2-n2c(C)nnc21, the Potency was 459 nM (active) and 590 nM (active). For O=S(=O)(CC1CS1)c1ccc(Oc2ccccc2)cc1 (stereo not given), the Potency was 8.33 µM (active). With Clc1ccccc1C(c1ccccc1)(c1ccccc1)n1cccn1 the “outcome” value was “inactive”. For O=C(N[C@@H](COc1ccc2[nH]c(=O)[nH]c2c1)c1ccccc1)c1cccn(Cc2ccc(F)c(F)c2)c1=O, the Potency was 1.63 µM (active). With C[C@]12CC[C@H]3[C@@H](CCC4=CC(=O)CC[C@@]43C)[C@H]1CC[C@H]2OC(=O)CCC1CCCC1 the “activity change, negative = viability loss” value was -8.5% (inactive).

Experiment: Primary qHTS for inhibitors of nuclear receptor binding SET domain protein 2 (NSD2) in an RCH-ACV wild type WT cells (2C) (AID 1645877; active = well fitted curve in the direction sought with a large enough effect; an effect the other way counts as inactive or inconclusive; also: nearly all actives have a fitted effect of over 70% in size; as to activity change, negative = cell killing: % is scaled to controls: 0 for no effect and ±100 for the full control effect)
Conditions: RCH-ACV (leukaemia line) NSD2 WT (2C) viability, CellTiter-Glo, 72 h; series mostly up to 44.9 µM; activity change, negative = cell killing: at the top concentration
With Cc1c(C(=O)Nc2cccc(C(F)(F)F)c2)cc(-c2ccccc2)n1CCCN1CCOCC1 the Potency was 23.5 µM (active). With CCN1CCN(C(=O)Cc2ccc(Nc3ncc(F)c(Nc4ccc(C(=O)Nc5ccccc5Cl)cc4)n3)cc2)CC1 the Potency was 2.31 µM (active) and 2.35 µM (active). With CCNC(=O)C[C@@H]1N=C(c2ccc(Cl)cc2)c2cc(OC)ccc2-n2c(C)nnc21 the Potency was 459 nM (active) and 833 nM (active). In the case of O=S(=O)(CC1CS1)c1ccc(Oc2ccccc2)cc1 (stereo not given), the Potency was 5.25 µM (active). With Clc1ccccc1C(c1ccccc1)(c1ccccc1)n1cccn1 the “activity change, negative = cell killing” value was 2.91% (inactive). With O=C(N[C@@H](COc1ccc2[nH]c(=O)[nH]c2c1)c1ccccc1)c1cccn(Cc2ccc(F)c(F)c2)c1=O the Potency was 4.17 µM (active). For CN1CCN(c2ccc([N+](=O)[O-])c3no[n+]([O-])c23)CC1, the Potency was 20.9 µM (active). In the case of C[C@]12CC[C@H]3[C@@H](CCC4=CC(=O)CC[C@@]43C)[C@H]1CC[C@H]2OC(=O)CCC1CCCC1, the “activity change, negative = cell killing” value was -11.3% (inactive).
